From PubChem BioAssay (NCI) come the findings set out here.

Common to all, as to experiment: NCI-60 one-dose screen, 48 h (100 = growth as untreated, 0 = no growth, -100 = all killed)
One assay relates to HCT-15 colon. The conditions noted are these: 10 µM unless noted.
The next assay has as its system HT29 colon. Conditions: 10 µM unless noted.
The test system of a further assay is SNB-75 CNS. Conditions: 10 µM unless noted.
Another assay relates to SNB-19 CNS. Conditions: 10 µM unless noted.
The subject of the next assay is U251 CNS. The conditions noted are these: 10 µM unless noted.
For a further assay, the system named is PC-3 prostate. The conditions noted are these: 10 µM unless noted.
The test system of a further assay is UACC-62 melanoma. The conditions noted are these: 10 µM unless noted.
Another assay has as its system LOX IMVI melanoma. The conditions noted are these: 10 µM unless noted.
Another assay relates to SK-MEL-28 melanoma. The conditions noted are these: 10 µM unless noted.
Another assay deals with SK-MEL-2 melanoma. Conditions: 10 µM unless noted.
In a further assay the test system is EKVX NSCLC. Conditions: 10 µM.
For the next assay, the system named is SN12C renal. The conditions noted are these: 10 µM unless noted.
The next assay relates to UO-31 renal. The conditions noted are these: 10 µM unless noted.
A further assay relates to TK-10 renal. Conditions: 10 µM unless noted.
The test system of a further assay is ACHN renal. Conditions: 10 µM unless noted.
Another assay concerns CAKI-1 renal. Conditions: 10 µM unless noted.
A further assay relates to A498 renal. Conditions: 10 µM unless noted.
The next assay deals with CCRF-CEM leukemia. Conditions: 10 µM.
In a further assay the test system is MOLT-4 leukemia. Conditions: 10 µM unless noted.
The test system of the next assay is SK-MEL-5 melanoma. Conditions: 10 µM unless noted.

The structures appear in SMILES notation. About 83,000 compounds went through this panel and 20% of them were active in at least one assay; those are over-represented in the sample as a whole.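 A percent growth of 40 corresponds to 60% growth inhibition; 0 means no net growth; -100 means all cells died. Active threshold: below 10.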 Values without a mark were called inactive. Calls of active or inactive are those of the source.

Regarding `Cc1c(C(N)=O)sc2c1c(=O)n(Cc1ccccc1)c1nnc(S(C)(=O)=O)n21`, the growth with HCT-15 colon is 96.1%; in the assay on HT29 colon it was 88.2%; in the assay on SNB-75 CNS, 94.4%; in the assay with SNB-19 CNS, 93.2%; in the assay with U251 CNS it was 98.7%; in the assay with PC-3 prostate it was 47.8%. Further, the growth is 78.1% with UACC-62 melanoma; 81.2% with LOX IMVI melanoma; 96.2% in the assay on SK-MEL-28 melanoma; 80.6% in the assay with SK-MEL-2 melanoma; 98% in the assay with EKVX NSCLC; 80.3% in the assay with SN12C renal. Moreover, the growth is 85.6% with UO-31 renal; 93.1% with TK-10 renal; 100% in the assay with ACHN renal; 86.5% in the assay on CAKI-1 renal; 95.5% in the assay with A498 renal.
On to `CCN(CC)CCNc1ncnc2c1cnn2-c1ccc(Cl)cc1`, for which the growth with HCT-15 colon was 34.8%; in the assay on HT29 colon it was 7.44% (active); in the assay with SNB-75 CNS, 74.4%; with SNB-19 CNS, 91.2%; with U251 CNS, 75.5%; in the assay with PC-3 prostate, 82%. Besides, the growth was -50.5% (active) in the assay on UACC-62 melanoma; 60% with LOX IMVI melanoma; -40.4% (active) in the assay on SK-MEL-28 melanoma; 82.8% in the assay with EKVX NSCLC; 80.6% with SN12C renal; 118% in the assay with TK-10 renal. Also, the growth with ACHN renal was 92.6%; in the assay with CAKI-1 renal it was 61.5%; with A498 renal, 73.1%; with CCRF-CEM leukemia, 50.8%; in the assay with MOLT-4 leukemia, 92.9%.
`Oc1ccc([S+](c2ccc(O)cc2)c2ccc(O)cc2)cc1`: the growth in the assay on HCT-15 colon is 97.4%; in the assay on HT29 colon it was 108%; in the assay with SNB-75 CNS, 92.5%; with SNB-19 CNS, 99.7%; with U251 CNS it was 103%; in the assay with PC-3 prostate, 97.9%. In addition, the growth with UACC-62 melanoma is 101%; with LOX IMVI melanoma it was 107%; in the assay on SK-MEL-28 melanoma it was 105%; with SK-MEL-2 melanoma, 117%; in the assay on SN12C renal it was 95.2%; in the assay with UO-31 renal, 87.5%. The growth was 115% in the assay with TK-10 renal; 106% with ACHN renal; 102% with CAKI-1 renal; 71.3% in the assay on A498 renal; 100% in the assay with CCRF-CEM leukemia; 89.2% with MOLT-4 leukemia.
`CCCCCCCCCCC(C[N+](C)(C)C/C=C/c1ccccc1)C(O)c1ccccc1` (stereo not given): the growth with HCT-15 colon was 79.1%; in the assay on HT29 colon, -79.8% (active); in the assay on SNB-75 CNS, 5.59% (active); in the assay on SNB-19 CNS, 35.8%; in the assay on U251 CNS, -93.9% (active); in the assay on PC-3 prostate it was -29.9% (active). Moreover, the growth with UACC-62 melanoma was 17.4%; with SK-MEL-2 melanoma, -52.7% (active); with SN12C renal it was 15.8%; with UO-31 renal it was 74.1%; in the assay on TK-10 renal it was -2.74% (active); in the assay on ACHN renal, 72.2%. Besides, the growth in the assay on CAKI-1 renal was 87.5%; with A498 renal it was 59%; in the assay with MOLT-4 leukemia it was -24.4% (active).
As for `N#Cc1c2ncccc2c2nnc3cc(Cl)c(Cl)cc3n12`, the growth in the assay on HCT-15 colon was 82.9%; with HT29 colon, 95.2%; in the assay with SNB-75 CNS it was 67.1%; in the assay with SNB-19 CNS, 101%; in the assay with U251 CNS it was 90.6%; in the assay with SK-MEL-5 melanoma, 92.4%. The growth in the assay with UACC-62 melanoma was 90.8%; in the assay on LOX IMVI melanoma it was 97.4%; with SK-MEL-28 melanoma, 80.9%; with EKVX NSCLC, 84.1%; in the assay on SN12C renal, 110%; in the assay with UO-31 renal it was 76.3%. Further, the growth in the assay on TK-10 renal was 67.7%; in the assay with ACHN renal, 84.5%; with CAKI-1 renal, 70.3%; with A498 renal, 115%; in the assay on MOLT-4 leukemia it was 98.9%.
With `CC(=O)/C(=C\c1c(-c2ccccc2)[nH]c2ccccc12)S(=O)(=O)c1ccccc1`, the growth in the assay on HCT-15 colon was 13.5%; with HT29 colon, 11.3%; in the assay on SNB-75 CNS, -23.1% (active); in the assay with SNB-19 CNS, 53.7%; in the assay on U251 CNS, 17.5%; in the assay on SK-MEL-5 melanoma, 9.11% (active). For the same compound, the growth in the assay with UACC-62 melanoma is 13.6%; with LOX IMVI melanoma, -33.3% (active); in the assay with SK-MEL-2 melanoma it was -27.9% (active); in the assay with EKVX NSCLC it was 27.9%; in the assay on SN12C renal it was 5.37% (active); in the assay on UO-31 renal, 14%. Also, the growth with TK-10 renal is 10.2%; in the assay with ACHN renal it was 28.2%; in the assay on A498 renal, 41.4%; in the assay with MOLT-4 leukemia, -35.5% (active).
On to `CC[N+](C)(C)N`, for which the growth is 103% with HCT-15 colon; 102% in the assay on HT29 colon; 80.5% in the assay with SNB-75 CNS; 95.5% in the assay with SNB-19 CNS; 101% in the assay on U251 CNS; 100% with PC-3 prostate. Also, the growth was 105% in the assay on UACC-62 melanoma; 90.9% in the assay on LOX IMVI melanoma; 108% in the assay on SK-MEL-2 melanoma; 104% in the assay with SN12C renal; 89.8% in the assay on UO-31 renal; 100% in the assay with TK-10 renal. Moreover, the growth with ACHN renal was 110%; with CAKI-1 renal it was 95.4%; in the assay with A498 renal it was 121%; with MOLT-4 leukemia, 104%.
Turning to `CCC(C)CC(N)O` (stereo not given), the growth with HCT-15 colon was 103%; in the assay with HT29 colon, 111%; in the assay on SNB-75 CNS, 106%; with SNB-19 CNS, 106%; in the assay on U251 CNS, 106%; in the assay on PC-3 prostate it was 111%. Further, the growth with UACC-62 melanoma is 104%; in the assay on LOX IMVI melanoma it was 110%; in the assay with SK-MEL-28 melanoma it was 102%; in the assay on SK-MEL-2 melanoma, 128%; with SN12C renal, 109%; in the assay with UO-31 renal, 101%. Further, the growth in the assay with TK-10 renal was 99%; with ACHN renal, 106%; in the assay with CAKI-1 renal, 110%; in the assay on A498 renal, 109%; in the assay with CCRF-CEM leukemia it was 115%; in the assay with MOLT-4 leukemia, 106%.
Turning to `O=C(CCl)c1ccc2c(c1)CCCC2`, the growth was 69.6% with HCT-15 colon; 103% in the assay with HT29 colon; 114% with SNB-75 CNS; 108% with SNB-19 CNS; 96.5% in the assay with U251 CNS; 95.7% in the assay on PC-3 prostate. Also, the growth in the assay with UACC-62 melanoma is 98.5%; with SK-MEL-28 melanoma it was 105%; in the assay with SK-MEL-2 melanoma, 80.3%; in the assay with SN12C renal, 96.5%; in the assay with UO-31 renal, 91.2%; in the assay with TK-10 renal it was 86.7%. Also, the growth with ACHN renal was 98.4%; in the assay on CAKI-1 renal it was 74.9%; in the assay on A498 renal, 101%; with MOLT-4 leukemia, 68.6%.
